PubChem BioAssay (NCI)
This is part of a sample that, as a whole, favours compounds with a hit. Of some 79,000 tested, about 15% had one in any assay. Calls of active or inactive are those of the source. No stated cut-off is given here; in the data, active means growth inhibition above about 70%; inactive means the rest.

What was measured:
[1] = NCI Yeast Anticancer Drug Screen. Data for the wt1 strain (AID 149);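 further: 0% = growth of vehicle-treated wt1 cultures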; conditions: S. cerevisiae wt1 strain (SPY 50644) growth inhibition, hits give high values
Method in brief: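 Readout: yeast growth inhibition, normalised to vehicle controls, in the wt1 strain exposed to test compounds.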

[2] = NCI Yeast Anticancer Drug Screen. Data for the rad50EPP+ strain (AID 151);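 further: 0% = growth of vehicle-treated control cultures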; conditions: S. cerevisiae rad50 mutant strain, hits give high values
Method in brief: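 Strain rad50EPP+; compound exposure; % growth inhibition vs vehicle.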

[3] = NCI Yeast Anticancer Drug Screen. Data for the mgt1 strain (AID 153); conditions: S. cerevisiae mgt1 mutant growth inhibition, hits give high values
Method in brief: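 Read-out: yeast growth inhibition vs vehicle control. Strain mgt1, drawn from a panel altered in DNA damage repair or cell cycle control.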

[4] = NCI Yeast Anticancer Drug Screen. Data for the rad50 strain (AID 155);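 further: 0% = growth of vehicle-only cultures of the same strain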; conditions: S. cerevisiae rad50 strain growth inhibition, hits give high values
Method in brief: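 Compounds were tested on a yeast strain with an engineered DNA damage repair alteration; the reported value is growth inhibition normalised to vehicle treatment.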

[5] = NCI Yeast Anticancer Drug Screen. Data for the mec2-1 strain (AID 157); conditions: S. cerevisiae mec2-1 strain, hits give high values
Method in brief: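 Cells of the genetically defined mec2-1 yeast strain are incubated with test compound. Inhibition of growth is calculated against vehicle-treated controls.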

[6] = NCI Yeast Anticancer Drug Screen. Data for the rad14 strain (AID 159);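 further: 0% = growth of vehicle-treated control cultures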; conditions: S. cerevisiae rad14 strain growth inhibition, hits give high values
Method in brief: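 Compound-treated yeast with a defined DNA-repair lesion; growth inhibition normalised to vehicle-treated cultures.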

[7] = NCI Yeast Anticancer Drug Screen. Data for the sgs1 mgt1 strain (AID 161);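 further: 0% = growth of cultures given vehicle only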; conditions: S. cerevisiae sgs1 mgt1 strain, hits give high values
Method in brief: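 Mutant yeast exposed to compound; growth scored against vehicle-only wells.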

[8] = NCI Yeast Anticancer Drug Screen. Data for the CLN2oe strain (AID 163);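 further: 0% = growth of vehicle-only control cultures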; conditions: S. cerevisiae CLN2oe strain, hits give high values
Method in brief: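 Strain altered in cell-cycle control, incubated with compound; growth compared to solvent-treated controls.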

[9] = NCI Yeast Anticancer Drug Screen. Data for the cln2 rad14 strain (AID 165);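 further: 0% = growth equal to vehicle treated cultures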; conditions: S. cerevisiae cln2 rad14 strain, hits give high values
Method in brief: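 The screen exposed genetically defined yeast (cln2 rad14) to test compounds and scored growth inhibition relative to vehicle-treated controls.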

[10] = NCI Yeast Anticancer Drug Screen. Data for the bub3 strain (AID 167); conditions: S. cerevisiae bub3 mutant strain, hits give high values
Method in brief: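 Growth of a checkpoint-deficient yeast mutant is measured after compound exposure. Values represent inhibition relative to vehicle.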

[11] = NCI Yeast Anticancer Drug Screen. Data for the wt2 strain (AID 169);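 further: 0% = growth of vehicle-treated yeast cultures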; conditions: S. cerevisiae wt2 strain growth inhibition, hits give high values
Method in brief: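 Steps: yeast strain treated with compound; growth recorded; inhibition calculated relative to cultures given vehicle alone.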

[12] = NCI Yeast Anticancer Drug Screen. Data for the mlh1 strain (AID 171);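 further: 0% = growth of vehicle-treated control cultures of the same strain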; conditions: S. cerevisiae mlh1 strain growth inhibition, hits give high values
Method in brief: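 Yeast screen: mutant strain plus compound, growth scored against vehicle control wells.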

[13] = NCI Yeast Anticancer Drug Screen. Data for the sgs1 strain (AID 173);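 further: 0% = growth of vehicle-only control cultures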; conditions: S. cerevisiae sgs1 mutant, hits give high values
Method in brief: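 Inhibition of yeast growth served as the measure. The mutant strain was treated with each compound, and growth was normalised to cultures receiving vehicle alone.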

[14] = NCI Yeast Anticancer Drug Screen. Data for the rad18 strain (AID 177); conditions: S. cerevisiae rad18 mutant growth inhibition, hits give high values
Method in brief: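 Inhibition values reflect reduced yeast growth compared with vehicle-treated controls, using a strain engineered with a DNA damage repair defect.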

[15] = NCI Yeast Anticancer Drug Screen. Data for the mlh1 rad18 strain (AID 175); conditions: S. cerevisiae mlh1 rad18 strain growth inhibition, hits give high values
Method in brief: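 Compound-treated yeast growth, normalised to vehicle controls. Strain bears defined DNA repair mutations.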

[16] = at 5.0 µM (retest, dose inferred, filed as 0.5)
[17] = at 50.0 µM (retest, dose inferred, filed as 5.0)

Measured: growth inhibition

COc1cccc2c1C(=O)c1c(O)c3c(c(O)c1C2=O)CC(O)(C(O)CO)CC3OC1CC(N2CCOCC2)C(O)C(C)O1 (stereo not drawn)
inactive: [4]; at 50.0 µM 56.9% | [7]; [16] 22% | [9]; [16] 18% | [9]; [17] 61% | [10]; [16] 25%
active: [1]; at 1.2 µM 96% | [1]; at 3.7 µM 96% | [1]; at 11.0 µM 97% | [1]; at 33.0 µM 97% | [1]; at 100.0 µM 97% | [2]; at 1.2 µM 84% | [2]; at 3.7 µM 96% | [2]; at 11.0 µM 97% | [2]; at 33.0 µM 97% | [2]; at 100.0 µM 97% | [3]; at 1.2 µM 97% | [3]; at 3.7 µM 97% | [3]; at 11.0 µM 97% | [3]; at 33.0 µM 98% | [3]; at 100.0 µM 97% | [4]; at 1.2 µM 96% | [4]; at 3.7 µM 97% | [4]; [16] 98% | [4]; at 11.0 µM 97% | [4]; at 33.0 µM 97% | [4]; [17] 98% | [4]; at 100.0 µM 97% | [5]; at 1.2 µM 97% | [5]; at 3.7 µM 97% | [5]; [16] 99% | [5]; at 11.0 µM 98% | [5]; at 33.0 µM 98% | [5]; [17] 99% | [5]; at 50.0 µM 91.3% | [5]; at 100.0 µM 98% | [6]; at 1.2 µM 95% | [6]; at 3.7 µM 96% | [6]; at 11.0 µM 96% | [6]; at 33.0 µM 97% | [6]; at 100.0 µM 97% | [7]; [17] 90% | [7]; at 50.0 µM 91.5% | [8]; at 1.2 µM 96% | [8]; at 3.7 µM 97% | [8]; at 11.0 µM 97% | [8]; at 33.0 µM 98% | [8]; at 100.0 µM 98% | [9]; at 50.0 µM 90.8% | [10]; at 1.2 µM 98% | [10]; at 3.7 µM 98% | [10]; at 11.0 µM 98% | [10]; at 33.0 µM 98% | [10]; [17] 93% | [10]; at 50.0 µM 93.5% | [10]; at 100.0 µM 98% | [11]; at 1.2 µM 96% | [11]; at 3.7 µM 97% | [11]; at 11.0 µM 96% | [11]; at 33.0 µM 97% | [11]; at 100.0 µM 98% | [12]; at 1.2 µM 97% | [12]; at 3.7 µM 97% | [12]; at 11.0 µM 97% | [12]; at 33.0 µM 98% | [12]; at 100.0 µM 98% | [13]; at 1.2 µM 97% | [13]; at 3.7 µM 97% | [13]; at 11.0 µM 97% | [13]; at 33.0 µM 98% | [13]; at 100.0 µM 98% | [14]; at 1.2 µM 96% | [14]; at 3.7 µM 96% | [14]; at 11.0 µM 97% | [14]; at 33.0 µM 97% | [14]; at 100.0 µM 98%

CC1=C(SCc2ccccc2)C(=O)c2ccccc2C1=O
active: [1]; at 100.0 µM 91% | [3]; at 100.0 µM 89% | [4]; [16] 99% | [4]; at 33.0 µM 81% | [4]; [17] 91% | [4]; at 100.0 µM 87% | [5]; [16] 98% | [5]; at 33.0 µM 74% | [5]; [17] 92% | [5]; at 100.0 µM 90% | [6]; at 33.0 µM 85% | [6]; at 100.0 µM 92% | [7]; at 50.0 µM 71.3% | [8]; at 100.0 µM 80% | [10]; at 33.0 µM 84% | [10]; at 50.0 µM 79% | [10]; at 100.0 µM 90% | [11]; at 33.0 µM 75% | [11]; at 100.0 µM 92% | [12]; at 100.0 µM 89% | [13]; at 33.0 µM 76% | [13]; at 100.0 µM 90% | [15]; [16] 99% | [15]; [17] 92% | [15]; at 50.0 µM 73.5% | [14]; at 33.0 µM 79% | [14]; at 100.0 µM 90%
inactive: [1]; at 1.2 µM -15% | [1]; at 3.7 µM -15% | [1]; at 11.0 µM -7% | [1]; at 33.0 µM 64% | [2]; at 1.2 µM -28% | [2]; at 3.7 µM -20% | [2]; at 11.0 µM -4% | [2]; at 33.0 µM 35% | [2]; at 100.0 µM 59% | [3]; at 1.2 µM -74% | [3]; at 3.7 µM -64% | [3]; at 11.0 µM -51% | [3]; at 33.0 µM 43% | [4]; at 1.2 µM -12% | [4]; at 3.7 µM -22% | [4]; at 11.0 µM 8% | [4]; at 50.0 µM 68.9% | [5]; at 1.2 µM -78% | [5]; at 3.7 µM -69% | [5]; at 11.0 µM -68% | [5]; at 50.0 µM 51.1% | [6]; at 1.2 µM -32% | [6]; at 3.7 µM -37% | [6]; at 11.0 µM -35% | [7]; [16] -23% | [7]; [17] 34% | [8]; at 1.2 µM -44% | [8]; at 3.7 µM -22% | [8]; at 11.0 µM -27% | [8]; at 33.0 µM 63% | [9]; [16] 44% | [9]; [17] 53% | [9]; at 50.0 µM 46.2% | [10]; at 1.2 µM -14% | [10]; at 3.7 µM -17% | [10]; [16] 20% | [10]; at 11.0 µM 26% | [10]; [17] 64% | [11]; at 1.2 µM -19% | [11]; at 3.7 µM -40% | [11]; at 11.0 µM -10% | [12]; at 1.2 µM -43% | [12]; at 3.7 µM -29% | [12]; at 11.0 µM -19% | [12]; at 33.0 µM 62% | [13]; at 1.2 µM -53% | [13]; at 3.7 µM -56% | [13]; at 11.0 µM -29% | [14]; at 1.2 µM -23% | [14]; at 3.7 µM -46% | [14]; at 11.0 µM -27%
